About 6,400 (1.6%) of roughly 410,000 compounds were called active. Inconclusive results (about 20%) are left out. The sample holds actives, similar compounds and a random draw of the others, so the mix is not that of the screen. Unmarked numbers belong to inactive results. Calls follow the shape of the dose curve; as a rule, active = well fitted inhibition curve with a large enough effect; inconclusive = small, poorly fitted or top-dose-only effect; inactive = no such curve, though single readings can be large or run the other way.
% is scaled to controls: 0 for no effect and ±100 for the full control effect; potency is read from the fitted curve at half-maximal effect.

Glucagon-like peptide 1 receptor (Homo sapiens), sequence (P43220 whole entry, looked up): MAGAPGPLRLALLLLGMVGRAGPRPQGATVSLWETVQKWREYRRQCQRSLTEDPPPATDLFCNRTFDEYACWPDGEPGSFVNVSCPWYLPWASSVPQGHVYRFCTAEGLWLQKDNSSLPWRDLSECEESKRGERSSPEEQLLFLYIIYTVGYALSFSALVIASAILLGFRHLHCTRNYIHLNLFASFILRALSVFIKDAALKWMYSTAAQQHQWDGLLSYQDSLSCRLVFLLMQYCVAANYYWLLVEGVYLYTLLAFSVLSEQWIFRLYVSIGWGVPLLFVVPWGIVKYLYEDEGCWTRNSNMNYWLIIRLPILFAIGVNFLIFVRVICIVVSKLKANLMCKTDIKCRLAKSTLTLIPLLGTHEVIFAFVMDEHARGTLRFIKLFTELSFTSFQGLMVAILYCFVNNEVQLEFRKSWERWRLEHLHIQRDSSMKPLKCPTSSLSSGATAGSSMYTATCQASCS

This experiment addresses Glucagon-like peptide 1 receptor (Homo sapiens) (UniProt P43220). Briefly: qHTS of GLP-1 Receptor Inverse Agonists (Inhibition Mode). Also: nearly all actives have a fitted effect of over 55% in size. The conditions noted are these: HEK293 GLP-1R CRE-luciferase, luminescence, 24 h, GLP-1R form is constitutively active; series mostly up to 38.3 µM; activity change, negative = inhibition: at the top concentration. The method, boiled down: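 GLP-1R inverse agonism mode: basal reporter luminescence in engineered HEK293 cells measured after one day of compound exposure at 37 deg C, with a 12 min room-temperature detection step.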
As for `N#Cc1cccc(NC(=O)c2cc(C3CCCCN3C(=O)CCc3ccccc3)on2)c1` (centres undefined), the “activity change, negative = inhibition” value is -20.6%. On to `CCc1ccccc1NC(=O)/C(=C/c1ccccc1)c1ccccc1`, for which the Potency was 11.2 µM (active). On to `COc1ccc(C(CNC(=O)COc2ccc([N+](=O)[O-])cc2)N2CCCCC2)cc1` (centres undefined), for which the “activity change, negative = inhibition” value was -38.2%. With `CCN(CC)P(=O)(Nc1ccc(SC(F)F)cc1)c1ccc(N(C)C)cc1NC(=O)c1ccco1` (centres undefined), the Potency was 2.51 µM (active). With `O=C(COc1ccc(Br)cc1)OCC(=O)c1ccc[nH]1`, the “activity change, negative = inhibition” value is 5.29%. On to `COCCCNC(=O)c1cccc2c(-c3ccc(O)c(OC)c3)coc12`, for which the “activity change, negative = inhibition” value was -6.91%.

Regarding `CCCCCCSc1ccc([C@@H]2[C@H]3C(=O)N(CC)C(=O)[C@H]3[C@]3(C(=O)OC)CCCCN23)cc1`, the “activity change, negative = inhibition” value was -8.07%. For `O=C1OC(Oc2ccc(Br)cc2)(c2ccccc2)c2ccccc21` (centres undefined), the Potency was 10 µM (active). As to `Cc1ccc2cccc(NC(=O)c3cccc4ccccc34)c2n1`, the Potency was 11.2 µM (active). With `CCC(C)Sc1nc2c(c(=O)[nH]c(=O)n2C)n1CC(O)COc1cccc2ccccc12` (centres undefined), the “activity change, negative = inhibition” value is 7.64%. In the case of `Cc1noc(C)c1S(=O)(=O)N(C)C[C@H]1OCCCC[C@@H](C)Oc2ccc(NC(=O)CCCN(C)C)cc2C(=O)N([C@H](C)CO)C[C@@H]1C`, the “activity change, negative = inhibition” value is 1.02%.

In the case of `COc1ccc(NC(=O)C2COc3ccccc3O2)cc1` (centres undefined), the “activity change, negative = inhibition” value was -25.7%.

For the compound `CC(C)CCNC(=O)c1[nH]c(C(F)(F)F)nc1-c1ccccc1`, the “activity change, negative = inhibition” value was -2.13%.

Regarding `O=S1(=O)CC(N2CCN(Cc3ccccc3F)CC2)CN1Cc1cn(Cc2ccccc2)nn1` (centres undefined), the “activity change, negative = inhibition” value was 0.366%. For the compound `C=CCOC(=O)c1ccccc1C(=O)OCC=C`, the “activity change, negative = inhibition” value is 5.03%. For the compound `CSc1ccc(/C=C/C(=O)NC23CC4CC(CC(C4)C2)C3)cc1`, the Potency was 11.2 µM (active). Turning to `COc1ccc(NC(=O)CCN2CCN(CCO)CC2)cc1`, the “activity change, negative = inhibition” value is 1.87%. For the compound `CN1CCN(c2ncc3c(n2)CC(c2ccccc2F)CC3=O)CC1` (centres undefined), the Potency was 3.98 µM (active). Take `COc1cccc(NC(=O)C2(C)CCN2C(=O)CCC2CCCC2)c1` (centres undefined): the “activity change, negative = inhibition” value is -23.3%. As for `Fc1ccccc1COc1cccc2cccnc12`, the “activity change, negative = inhibition” value is -24%. As for `COc1ccccc1N(C)S(=O)(=O)c1ccc(C(=O)N2CCC(C(N)=O)CC2)cc1`, the “activity change, negative = inhibition” value was 0.999%. Regarding `CCOc1ccc(NS(=O)(=O)c2ccc(C(=O)NCC3CCCO3)cc2)cc1` (centres undefined), the “activity change, negative = inhibition” value is 12%. Take `Cc1cc(Cl)ccc1NC(=O)Cc1ccc(NC(=O)N2CCCCc3ccccc32)cc1`: the “activity change, negative = inhibition” value is 1.66%. On to `Cc1nc2ccc(NC(=O)C3CCCCC3)cc2s1`, for which the “activity change, negative = inhibition” value is 7.04%. Still for that read-out and setting: to `CC1CN(Cc2ccccc2)C(=S)NC1=O` (centres undefined) belongs 0.404%. With `COc1ccc(CN(C)C(=S)Nc2ccc(Cl)cc2Cl)cc1`, the Potency is 7.08 µM (active). Consider `O=C(CNC(=O)N1CC(=O)Nc2ccccc21)Nc1ccc(Br)cc1F`, for which the “activity change, negative = inhibition” value is -10.9%.

As for `Clc1nc(NC2CCCC2)nc(N2CCOCC2)n1`, the “activity change, negative = inhibition” value is 30.6%. As to `O=C1NC(O)CCN1C1CC(O)C(CO)O1` (centres undefined), the “activity change, negative = inhibition” value is 16.9%.

On to `C/C(=N/NC(=S)Nc1ccccc1)c1ccc2c(c1)OCO2`, for which the Potency was 3.16 µM (active). As for `O=C1NC(Cc2ccccc2)c2nc3ccc(Br)cc3c(=O)n2-c2cc3ccccc3cc21` (centres undefined), the “activity change, negative = inhibition” value is 16.1%. As for `CCOC(=O)C1(CCOC)CCN(Cc2ccc(C(=O)OC)cc2)CC1`, the “activity change, negative = inhibition” value is -8.63%. Take `O=C(Nc1nnc(-c2ccccc2F)s1)c1ccccc1F`: the “activity change, negative = inhibition” value was 42.3%. For the compound `O=S(=O)(c1ccc2ccccc2c1)N1CCN(S(=O)(=O)N2CCOCC2)CC1`, the “activity change, negative = inhibition” value was -6.77%. With `COc1ccc(-c2[nH][nH]c(=O)c2NC(=O)c2ccc([N+](=O)[O-])cc2)cc1`, the “activity change, negative = inhibition” value was 29.1%.

With `Cc1cc(C(C)(C)C)oc1C(=O)N(CC(=O)NC1CCCC1)Cc1ccc(Cl)cc1`, the Potency was 7.08 µM (active). Regarding `O=C(NNc1ccccc1Cl)C(O)(c1cccc(C(F)(F)F)c1)c1cccc(C(F)(F)F)c1`, the Potency is 3.98 µM (active). As for `CC(=O)c1nn(-c2ccccc2)c(=Nc2ccccc2)cc1C`, the “activity change, negative = inhibition” value was 1.43%.

`O=C(NCc1nnnn1-c1ccc(Cl)cc1)c1ccc([N+](=O)[O-])o1`: the “activity change, negative = inhibition” value was 12.3%.

Take `CCOC(=O)C1CCCN(C(=O)c2cc(-c3cccs3)oc2C)CC1` (centres undefined): the “activity change, negative = inhibition” value is -20.4%. In the case of `CC1(C(=O)NS(=O)(=O)Cc2cccc(Cl)c2)CCN1C(=O)Cc1ccc(Cl)cc1Cl` (centres undefined), the “activity change, negative = inhibition” value was -14%. Regarding `Cc1nnc(NCCO)c2ccccc12`, the “activity change, negative = inhibition” value was 20.4%. On the same count and under the same terms, to `O=C1CCNCCN1[C@H](CO)Cc1ccccc1` belongs 11.1%; to `COc1ccc(CN(CC(=O)NC2CCCC2)C(=O)CCC(=O)Nc2cc(C)on2)cc1`, -8.66%; to `Cc1ccc(NC(=S)N/N=C2/CCCc3c(C)cc(C)cc32)cc1`, 6.24%. Consider `O=C(Cc1ccc([N+](=O)[O-])cc1)NCCS(=O)(=O)N1CCN(c2ccccc2)CC1`, for which the “activity change, negative = inhibition” value was -2.98%. As for `CC(C)N1C(=O)c2ccccc2NC(=O)C1C(=O)NCc1cccs1` (centres undefined), the “activity change, negative = inhibition” value is 13.4%.

With `COC(=O)C[C@@H]1C=C[C@@H](NC(=O)c2ccc3c(c2)OCO3)[C@@H](CO)O1`, the “activity change, negative = inhibition” value is 22.2%. For the compound `C[C@@H]1CN([C@@H](C)CO)S(=O)(=O)c2ccc(-c3ccc(C(=O)N(C)C)cc3)cc2O[C@@H]1CN(C)Cc1ccccc1C(=O)O`, the “activity change, negative = inhibition” value is 3.03%.

Source of the values: PubChem BioAssay AID624417 (National Center for Advancing Translational Sciences (NCATS), 2012).
